PubChem BioAssay AID743366 (National Center for Advancing Translational Sciences (NCATS), 2014)

Assay: qHTS profiling of inhibitors of Plasmodium falciparum (HB3) proliferation (acoustic dispense)
Settings: P. falciparum HB3 in erythrocytes, SYBR Green, 72 h; at 49.8 µM (top of the series) unless noted
Text: Plasmodium falciparum is a virulent malarial parasite that kills 1-2 million people worldwide each year. Transmitted by mosquitoes, the sporozoite form of the parasite enters the blood stream to infect hepatocytes, where they become merozoites that infect red blood cells (erythrocytes). Within erythrocytes, merozoites begin a […] cycle of growth and division, after which the parasite is released to infect new red blood cells. Gametocytes, which form within erythrocytes as well, circulate in the bloodstream and are ingested by the mosquito, thereby completing the life cycle. To profile malarial isolates for differential chemical responses and to identify inhibitors of malarial growth, an assay that measures P. falciparum growth and replication within erythrocytes was employed. This assay uses a DNA binding fluorescent dye (SYBR Green) to detect parasite DNA following cell lysis. Because mature erythrocytes lack DNA, only Plasmodium-derived DNA is detected.
The SYBR Green viability assay was adapted from a method described previously (Plouffe et al., 2008). For screening 3 ul culture medium was dispensed into 1536 well black clear bottom plates (Aurora Biotechnologies) using a Multidrop Combi (Thermo Fisher Scientific Inc.), 23 nL of compounds in DMSO were added by an acoustic dispenser (EDC Biosystems), and 5 ul of erythrocytes infected with P. falciparum (0.3% parasitemia, 2.5% hematocrit final concentration) were added. The plates were incubated at 37 C in a humidified incubator in 5% CO2 for 72 h, and 2 ul lysis buffer (20 mM Tris HCl, 10 mM EDTA, 0.16% saponin, 1.6% triton X, 10X SYBR Green I supplied as 10,000X […] by Invitrogen) was added to each well. The plates were mixed for 25 sec with gentle shaking and incubated overnight at room temperature in the dark. The following morning, fluorescence intensity at 485(14) nm excitation and 535(25) nm emission wavelengths was measured on an EnVision (Perkin Elmer) plate reader. Plate reads were normalized relative to the control inhibitor (0.29 uM artemisinin) and vehicle (DMSO) wells present on each plate and then corrected by an algorithm using vehicle-only control plates at the beginning and end of the compound plate stack.

| Compound | activity (normalised, proliferation) |
| --- | --- |
| C[C@H]1CCCC=CC2C[C@H](O)C[C@@H]2[C@H](O)C=CC(=O)O1 (stereo partly specified) | -0.991% |
| CC1=C(O)C(=O)C=C2C1=CC=C1[C@@]2(C)CC[C@@]2(C)[C@@H]3C[C@](C)(C(=O)O)CC[C@]3(C)CC[C@]12C | 7.07% |
| C[C@@H]1C[C@@H]([C@H](O)CC2CC(=O)NC(=O)C2)C(=O)[C@@H](C)C1 | 0.071% |
| CC(=O)Nc1nnc(S(N)(=O)=O)s1 | 89.5% |
| O=c1[nH]c2ccc(Cl)cc2c(N[C@@H]2CN3CCC2CC3)c1-c1nc2ccccc2[nH]1 | -0.29% |
| COC(=O)[C@@]1(OC)C[C@@H]2O[C@@]1(C)n1c3ccccc3c3c4c(c5c6ccccc6n2c5c31)C(=O)N(C)C4 | -0.375% [at 16.5 µM] |
| COC1=CC(C)=C[C@@H](C)[C@@H](O)[C@@H](C)CC(C)=CC=C[C@H](OC)[C@H]([C@@H](C)[C@@H](O)[C@H](C)[C@@]2(O)C[C@@H](O)[C@H](C)[C@@H](C(C)C)O2)OC1=O | 0.863% |
| CC(C)(N)CNC(=O)CC1CCC2(CC1)OOC1(O2)C2CC3CC(C2)CC1C3 (stereo unspecified) | -0.313% |
| O=C(C[C@@H]1NCCC[C@@H]1O)Cn1cnc2ccccc2c1=O | -0.592% |
| CC=C(C)C(=O)N[C@@H](c1ccccc1)[C@@H](O)C(=O)O[C@H]1C[C@@]2(O)[C@@H](OC(=O)c3ccccc3)[C@@H]3[C@]4(OC(C)=O)CO[C@@H]4C[C@H](O)[C@@]3(C)C(=O)[C@H](OC(C)=O)C(=C1C)C2(C)C | 2.88% |
| CC=C1C2C=C(C)CC1(N)c1ccc(=O)[nH]c1C2 (stereo unspecified) | 103% |
| CN1C(=O)C[C@H](C(=O)N[C@@H](Cc2cnc[nH]2)C(=O)N2CCC[C@@H]2C(N)=O)NC1=O | 72.5% |
| CC(=O)N(O)CCCP(=O)(O)O | 2.97% |
| C[C@]12O[C@H](C[C@@]1(O)C(=O)O)n1c3ccccc3c3c4c(c5c6ccccc6n2c5c31)CNC4=O | 8.93% [at 4.15 µM] |
| CC(=Cc1csc(C)n1)[C@@H]1C[C@H]2O[C@@H]2CCC[C@H](C)[C@@H](O)[C@@H](C)C(=O)C(C)(C)[C@@H](O)CC(=O)O1 | 10.3% |
| CO[C@H]1CCC(O[C@H]2C[C@H]([C@]3(C)CC[C@]4(C[C@H](O)[C@@H](C)[C@@H]([C@@H](C)C=C(C)C(=O)[C@H](C)C[C@H](C)C(=O)O)O4)O3)O[C@]3(O[C@@H]([C@H]4O[C@@](O)(CO)[C@H](C)C[C@H]4C)C[C@H]3C)[C@H]2C)O[C@H]1C (stereo partly specified) | 120% |
